Test [1] is described as follows: antimalarial activity against Dd2 strain (AID 2302;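 active = growth inhibition above 50% at the single 2 µM test dose, taken to imply half-maximal potency below 2 µM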;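 also: 0% = DMSO untreated growth and 100% = chloroquine plus artemisinin killed control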). The following applies: P. falciparum Dd2 in RBCs, LDH growth readout, 72 h; at 2 µM; active compounds read high.
A short description of test [2]: human hepatoma cell viability loss – ATP luminescence, cytotoxicity control for P. falciparum antimalarial project, primary screen (AID 2303;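 active = inhibition above 50%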;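 also: 0% = DMSO wells and 100% = digitonin-killed cells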). The following applies: HepG2 viability, 24-48 h, at 10 µM, active compounds read high.
In test [3] the target is L-lactate dehydrogenase (Plasmodium falciparum (isolate CDC / Honduras)) (UniProt Q27743). Put plainly: PfLDH activity inhibition – cell lysate, 3D7 strain, counter-screen for P. falciparum growth inhibition project (AID 2304).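 Also: 0% = vehicle and 100% = reference inhibitor.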 The following applies: P. falciparum 3D7 crude extract, LDH APAD/NBT absorbance; at 2 µM; active compounds read high. On the technique in general: A counterscreen serves to expose hits that act by an unwanted route or on another target.

The nature of test [4]: inhibition of 3D7 malaria parasite growth – strain 3D7 (AID 2306).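 Also: 0% = DMSO wells and 100% = chloroquine plus artemisinin control wells.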 The following applies: P. falciparum 3D7 erythrocytic growth, LDH absorbance, 72 h; at 2 µM; active compounds read high.
Test [5] deals with Calcium-dependent protein kinase 1 (Plasmodium falciparum (isolate 3D7)) (UniProt P62344). Briefly: PfCDPK1 kinase inhibitors, biochemical, TCAMS library (AID 1159585; cut-off not given, nearly all actives have IC50 up to about 0.98 µM;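 also: inhibitors leave more ATP so luminescence rises with inhibition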). To be noted: recombinant PfCDPK1, Kinase-Glo ATP depletion luminescence. For orientation: Kinase-Glo measures the ATP left after a reaction by luminescence.
The target of test [6] is Plasmodium falciparum protein kinase 6 (PK6, PF3D7_1337100) (UniProt Q8IDW1). Briefly: PfPK6 kinase inhibitors, biochemical, TCAMS library (AID 1159586). The following applies: recombinant PfPK6, Kinase-Glo ATP depletion luminescence.
The target in test [7] is Protein kinase 7 (PK7), Plasmodium falciparum 3D7 (PF3D7_0213400) (UniProt Q7YTF7). Put plainly: inhibition of Plasmodium PK7 catalytic activity – biochemical, TCAMS antimalarial set, Kinase-Glo luminescence (AID 1159587). To be noted: recombinant PfPK7, Kinase-Glo ATP depletion luminescence.
Test [8] deals with Calcium-dependent protein kinase 4 (Plasmodium falciparum (isolate 3D7)) (UniProt Q8IBS5). Briefly: PfCDPK4 kinase inhibitors, biochemical, TCAMS library (AID 1159588; cut-off not given, nearly all actives have IC50 up to about 0.91 µM). To be noted: recombinant PfCDPK4, Kinase-Glo ATP depletion luminescence.

SMILES strings stand for the structures. A number with no mark means an inactive call. For some of these results: Results with a measured potency or affinity are listed apart. Activity calls are given as the source filed them. Unless noted, no rule for the calls is given here.

Sequence of Calcium-dependent protein kinase 4 (Plasmodium falciparum (isolate 3D7)) (Q8IBS5 whole entry, looked up): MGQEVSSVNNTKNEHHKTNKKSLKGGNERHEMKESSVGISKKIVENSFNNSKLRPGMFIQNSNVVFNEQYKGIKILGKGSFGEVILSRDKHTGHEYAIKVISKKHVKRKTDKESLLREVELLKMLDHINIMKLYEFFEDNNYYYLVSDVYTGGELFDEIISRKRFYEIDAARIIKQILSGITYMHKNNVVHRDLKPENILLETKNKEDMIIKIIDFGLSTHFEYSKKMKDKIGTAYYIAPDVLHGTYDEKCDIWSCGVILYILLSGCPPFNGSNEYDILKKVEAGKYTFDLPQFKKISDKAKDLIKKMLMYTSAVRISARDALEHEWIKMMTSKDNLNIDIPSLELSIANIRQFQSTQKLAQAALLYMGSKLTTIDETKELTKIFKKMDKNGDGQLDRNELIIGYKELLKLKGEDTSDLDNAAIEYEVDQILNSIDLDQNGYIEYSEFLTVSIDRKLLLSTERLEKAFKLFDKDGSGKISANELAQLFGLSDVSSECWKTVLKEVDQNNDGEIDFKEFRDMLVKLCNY
Sequence of Calcium-dependent protein kinase 1 (Plasmodium falciparum (isolate 3D7)) (P62344 whole entry, looked up): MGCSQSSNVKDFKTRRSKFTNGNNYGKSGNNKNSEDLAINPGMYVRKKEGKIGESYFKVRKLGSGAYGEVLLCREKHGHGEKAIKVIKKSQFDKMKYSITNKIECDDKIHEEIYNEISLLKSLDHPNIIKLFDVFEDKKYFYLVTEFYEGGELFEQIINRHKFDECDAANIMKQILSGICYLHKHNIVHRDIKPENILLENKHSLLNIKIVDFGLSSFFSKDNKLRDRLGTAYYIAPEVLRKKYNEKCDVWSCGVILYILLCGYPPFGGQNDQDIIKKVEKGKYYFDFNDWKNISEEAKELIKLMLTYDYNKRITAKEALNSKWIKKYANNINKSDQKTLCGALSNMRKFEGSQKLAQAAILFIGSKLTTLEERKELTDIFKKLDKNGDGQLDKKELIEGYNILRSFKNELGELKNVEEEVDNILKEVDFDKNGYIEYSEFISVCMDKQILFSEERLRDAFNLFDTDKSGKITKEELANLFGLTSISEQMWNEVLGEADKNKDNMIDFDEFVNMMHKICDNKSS
Sequence of Plasmodium falciparum protein kinase 6 (PK6, PF3D7_1337100) (Q8IDW1 1-305): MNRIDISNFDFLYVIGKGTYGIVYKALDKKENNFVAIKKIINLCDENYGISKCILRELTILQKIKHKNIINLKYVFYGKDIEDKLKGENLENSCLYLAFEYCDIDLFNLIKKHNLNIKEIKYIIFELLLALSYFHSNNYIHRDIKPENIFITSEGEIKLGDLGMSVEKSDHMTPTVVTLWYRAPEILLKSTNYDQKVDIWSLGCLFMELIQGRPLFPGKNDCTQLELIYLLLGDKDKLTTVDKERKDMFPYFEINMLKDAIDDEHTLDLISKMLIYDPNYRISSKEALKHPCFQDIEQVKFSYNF
Sequence of L-lactate dehydrogenase (Plasmodium falciparum (isolate CDC / Honduras)) (Q27743 whole entry, looked up): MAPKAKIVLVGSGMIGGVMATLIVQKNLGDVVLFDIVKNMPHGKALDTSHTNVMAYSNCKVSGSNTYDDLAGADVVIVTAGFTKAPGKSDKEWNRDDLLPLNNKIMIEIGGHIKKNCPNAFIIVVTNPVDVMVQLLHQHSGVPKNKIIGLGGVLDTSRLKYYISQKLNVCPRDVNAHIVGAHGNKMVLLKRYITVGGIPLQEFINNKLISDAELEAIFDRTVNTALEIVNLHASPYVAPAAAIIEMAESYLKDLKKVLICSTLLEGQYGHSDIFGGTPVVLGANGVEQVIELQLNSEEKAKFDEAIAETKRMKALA
Sequence of Protein kinase 7 (PK7), Plasmodium falciparum 3D7 (PF3D7_0213400) (Q7YTF7 1-343): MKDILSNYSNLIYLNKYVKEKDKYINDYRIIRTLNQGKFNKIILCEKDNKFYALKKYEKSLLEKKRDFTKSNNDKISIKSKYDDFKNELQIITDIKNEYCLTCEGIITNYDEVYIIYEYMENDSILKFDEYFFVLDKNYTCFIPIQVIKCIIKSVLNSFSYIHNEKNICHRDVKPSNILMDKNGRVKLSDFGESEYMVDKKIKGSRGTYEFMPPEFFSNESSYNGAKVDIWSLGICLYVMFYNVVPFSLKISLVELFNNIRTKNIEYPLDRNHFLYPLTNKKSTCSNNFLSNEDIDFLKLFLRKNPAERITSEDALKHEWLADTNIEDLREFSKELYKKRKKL

In general, inhibition refers to the drop in the measured response relative to a control, in per cent. Regarding `CS(=O)(=O)c1ccc(CCNCc2ccc(-c3ccc(CN(C(=O)c4ccc(Cl)nc4)C4CCN(Cc5ccccc5)CC4)cc3)nc2)cc1`, the results for the growth inhibition in test [1] and in test [4] were 70% (active) and 93% (active), respectively. The results for the inhibition in test [2] and in test [3] were 24% and -2%, respectively. Further, the result in test [5], in test [6], in test [7] and in test [8] was inactive.
In the case of `COc1cccc2cc(C(=O)N[C@@H](CC(C)C)C(=O)N[C@H](/C=N/N(C)C(=O)OC(C)(C)C)Cc3ccccc3)oc12`, the growth inhibition in test [1] is 89% (active); in test [4] it was 99% (active). Besides, the inhibition in test [2] was 5%; in test [3], -3%. In addition, the result in test [5], in test [6], in test [7] and in test [8] was inactive.
Turning to `CS(=O)(=O)c1cccc(-c2cnc3[nH]cc(-c4ccc(CCC(=O)O)cc4)c3c2)c1`, the growth inhibition in test [1] is 99% (active); in test [4], 97% (active). Also, the results for the inhibition in test [2] and in test [3] were 1% and -6%, respectively. The result in test [5], in test [6], in test [7] and in test [8] was inactive.
In the case of `COc1ccc(S(=O)(=O)NC2CCN(c3cc(C)nc(Nc4cccc(C#N)c4)n3)CC2)cc1`, the figures for the growth inhibition in test [1] and in test [4] were 55% (active) and 88% (active), respectively. For the same molecule, the inhibition in test [2] was 9%; in test [3], -4%. Also, the result in test [5], in test [6], in test [7] and in test [8] was inactive.
As for `CC(Oc1c(C2CCN(CCCCNC(=O)c3ccc(-c4ccc(C#N)cc4)cc3)CC2)ccc2c1CCCC2)C(N)=O` (stereo not given), the growth inhibition was 83% (active) in test [1] and 100% (active) in test [4]. Also, the inhibition in test [2] is 41%; in test [3], -3%. Moreover, the outcome in test [5], in test [6], in test [7] and in test [8] was inactive.
In the case of `CCOC(=O)c1ccc(NC(=O)NNC(=O)c2ccc(CCN3CCC(c4nc(COCC(F)(F)F)c(-c5ccc(F)cc5)o4)CC3)cc2)cc1`, the growth inhibition is 67% (active) in test [1] and 103% (active) in test [4]. The inhibition in test [2] was 10%; in test [3], 0%. Moreover, the result in test [5], in test [6], in test [7] and in test [8] was inactive.
As to `O=C(CCNc1ccnc(NCCc2ccc(F)cc2)n1)Nc1ccccc1`, the growth inhibition in test [1] was 10%; in test [4] it was 95% (active). Moreover, the inhibition in test [2] was 9%; in test [3] it was -4%. Further, the result in test [5], in test [6], in test [7] and in test [8] was inactive.
As to `Cc1cccc2[nH]c(-c3cccc(-c4ccc(NC(=O)c5ccc(=O)[nH]n5)cc4)c3)nc12`, the growth inhibition in test [1] is 27%; in test [4], 101% (active). For the same molecule, the inhibition in test [2] is 18%; in test [3] it was 1%. The outcome in test [5], in test [6], in test [7] and in test [8] was inactive.
As for `COc1cccc2cc(C(=O)N[C@@H](CC(C)C)C(=O)NC3CC[C@@H](C)N(C(=O)Nc4ccncc4)CC3=O)oc12` (stereo not given in full), the growth inhibition in test [1] was 90% (active); in test [4], 95% (active). Also, the inhibition in test [2] was 7%; in test [3] it was -7%. Also, the outcome in test [5], in test [6], in test [7] and in test [8] was inactive.
On to `O=C(c1cc(-c2cccs2)[nH]n1)N1CCN(S(=O)(=O)c2ccc(Cl)cc2)CC1`, for which the growth inhibition in test [1] was 95% (active); in test [4], 96% (active). Also, the results for the inhibition in test [2] and in test [3] were -1% and 3%, respectively. Further, the outcome in test [5], in test [6], in test [7] and in test [8] was inactive.
With `Cc1ccc(O)cc1Nc1ccnc2ccc(-c3cccc(CNCCN(C)C)c3)cc12`, the growth inhibition in test [1] was 46%; in test [4], 100% (active). Further, the inhibition in test [2] is -7%; in test [3], -3%. In addition, the outcome in test [5], in test [6], in test [7] and in test [8] was inactive.
Consider `CCN(CC)CCn1c(=N)n(CC(=O)c2ccc(-c3ccccc3)cc2)c2ccccc21`, for which the growth inhibition was 38% in test [1] and 83% (active) in test [4]. Also, the results for the inhibition in test [2] and in test [3] were 32% and 0%, respectively. In addition, the outcome in test [5], in test [6], in test [7] and in test [8] was inactive.
For `Cc1ccc(NC(=O)Nc2ccc(Cl)cc2)cc1-c1ccc(C(=O)Nc2ccncc2)cc1`, the growth inhibition in test [1] was 63% (active); in test [4], 99% (active). Besides, the inhibition in test [2] was 54% (active); in test [3], -1%. Further, the outcome in test [5], in test [6], in test [7] and in test [8] was inactive.
As for `COc1ccc(C(=O)Nc2ccc(Nc3nc(C)cc(N(C)C)n3)cc2)c(OC)c1`, the growth inhibition in test [1] is 72% (active); in test [4] it was 100% (active). The values for the inhibition in test [2] and in test [3] were 34% and 0%, respectively. Further, the result in test [5], in test [6], in test [7] and in test [8] was inactive.
Consider `Cc1nc(N)nc(N)c1CCCOc1ccc(Br)cc1`, for which the growth inhibition is 5% in test [1] and 97% (active) in test [4]. The results for the inhibition in test [2] and in test [3] were 30% and 1%, respectively. The result in test [5], in test [6], in test [7] and in test [8] was inactive.
Take `COc1ccc(CNc2ccc3nc(N)nc(N)c3c2)cc1`: the growth inhibition in test [1] is 84% (active); in test [4], 99% (active). Moreover, the inhibition in test [2] was 39%; in test [3], -4%. For the same molecule, the outcome in test [5], in test [6], in test [7] and in test [8] was inactive.
For `COc1cccc(-c2csc(C(=O)NCC3CCN(Cc4ccc(C(C)(C)C)cc4)C3)c2)c1` (stereo not given), the growth inhibition in test [1] was 10%; in test [4] it was 95% (active). Further, the inhibition is 30% in test [2] and -2% in test [3]. The result in test [5], in test [6], in test [7] and in test [8] was inactive.
For `COCCNC(=O)C1CCN(C(c2ccc(Cl)cc2)c2ccc(Cl)cc2)CC1`, the results for the growth inhibition in test [1] and in test [4] were 73% (active) and 86% (active), respectively. Also, the inhibition in test [2] is 3%; in test [3], -3%. In addition, the result in test [5], in test [6], in test [7] and in test [8] was inactive.
Consider `NCC1CCCN1Cc1cccc(-c2ccc(-c3nc4ccccc4[nH]3)s2)c1` (stereo not given), for which the growth inhibition in test [1] is 66% (active); in test [4], 99% (active). Besides, the inhibition in test [2] was 16%; in test [3] it was 3%. The result in test [5], in test [6], in test [7] and in test [8] was inactive.
On to `CCCC(C)Nc1nc(C)cc(N[C@@H](CC(C)C)C(=O)Nc2ccc(OC)cc2)n1` (stereo not given in full), for which the values for the growth inhibition in test [1] and in test [4] were 68% (active) and 98% (active), respectively. For the same molecule, the inhibition was 18% in test [2] and -1% in test [3]. The result in test [5], in test [6], in test [7] and in test [8] was inactive.

(Values after PubChem BioAssay.)
